The record followed here is PubChem BioAssay (EPA / NIEHS).

SMILES strings stand for the structures. Inconclusive results are not listed. The source made the active and inactive calls. Rule for the calls: active = hit-call score of the fitted dose curve at least 0.9, where 1 is the maximum; inconclusive = response in the unintended direction; inactive = score below 0.9.

This experiment in a line: CLD_ACTIN_24hr: CellzDirect (CLD) Gene Expression Assay for Baseline Control (Actin) at 24 hours (AID 2283670). As to the method:
CLD_24hr is a cell-based, multiplexed-readout assay that uses hepatocyte, a human liver primary cell, with measurements taken at 24 hours after chemical dosing in a 96-well plate.CLD_ACTIN_24hr is one of 16 assay component(s) measured or calculated from the CLD_24hr assay. It is designed to make measurements of mRNA induction, a form of inducible reporter, as detected with chemiluminescence signals by Quantitative Nuclease Protection Assay (qNPA) technology.Data from the assay component CLD_ACTIN_24hr was analyzed at the endpoint, CLD_ACTIN_24hr, in the positive analysis fitting direction relative to DMSO as the negative control and baseline of activity. Using a type of inducible reporter, gain-of-signal activity can be used to understand changes in the reporter gene as they relate to the gene ACTA1. Furthermore, this assay endpoint can be referred to as a secondary readout, because this assay has produced multiple assay endpoints where this one serves a background control function. To generalize the intended target to other relatable targets, this assay endpoint is annotated to the background measurement intended target family, where subfamily is baseline control.
Human hepatocyte cultures were treated daily for two consecutive days with fresh dosing solutions containing appropriate concentrations of the 320 ToxCast chemicals (chemical identities were blinded to CellzDirect and other ToxCast collaborators), vehicle control (0.2% DMSO), and positive control inducers as summarized in Table 1. Due to the large number of treatment groups and chemicals examined, the ToxCast chemicals were divided into two groups (spanning two independent cultures of hepatocytes from separate donor preparations (Hu778: ToxCast plates 1 and 2; Hu776: ToxCast plates 3 and 4). Each preparation of human hepatocyte cultures was treated with respective vehicle control, medium only control, set of six positive controls/reference chemicals for the five hepatic receptor pathways, and a subset of eight of the ToxCast chemicals (indoxacarb, pyrithiobac-sodium, norflurazon, cyhalofop-butyl, methomyl, thiram, acetochlor, and propiconazole). These replicate data, coupled with internal replicates designed within the blinded ToxCast chemical library, provided additional data to evaluate interindividual differences between hepatocyte preparations and their potential impact on chemical profiles.Cell morphology and integrity were evaluated using phase-contrast microscopy as an indicator of hepatocyte cell health (Tyson & Green, 1987). Cultures for each treatment group (i.e., media, vehicle [0.2% DMSO], positive control inducers [multiple concentrations], and the ToxCast chemicals [multiple concentrations]) were observed and cell morphology was assessed relative to vehicle control cultures at each harvest time point (0, 6, 24, or 48 h). […] Images were evaluated at the conclusion of the study to assess changes in cell integrity and account for the effects of chemical exposure on uncharacteristic changes in concentration-dependent gene expression profiles. The results from these determinations of apparent cytotoxicity were annotated (yes/no) alongside the corresponding qNPA data for reference.At the conclusion of each treatment period, hepatocyte cultures (96-well) were washed with 1 volume of HBSS, lysed by addition of 25 ul ArrayPlate lysis buffer (HTG, Tucson, AZ), and 70 ul/well of Denaturation Oil, denatured by incubation at 95C for 10 min, and frozen at approximately -70C until analysis by nuclease protection assay (qNPA) (Roberts et al., 2007). For qNPA analysis, cell lysates were thawed at 50C for approximately 30 min, qNPA probes were added, and samples were incubated at 95C for 10 min to begin the detection process by denaturing the target RNA, dissociating the duplexes and secondary structure hybridization. At the conclusion of the hybridization period, S1 nuclease reagent was added to each sample to digest all nonprotected nucleotides at 50C for 60-90 min. […]
Regarding `Cc1c(COC(=O)[C@@H]2[C@H](/C=C(\Cl)C(F)(F)F)C2(C)C)cccc1-c1ccccc1`, the call was inactive. The value for `O=C1C2CC=CCC2C(=O)N1SC(Cl)(Cl)Cl` (stereo not drawn) was “inactive”. Next, `Clc1nc(Cl)nc(Nc2ccccc2Cl)n1`: “inactive”; `CS(=O)(=O)c1ccc(C(=O)C2C(=O)CCCC2=O)c([N+](=O)[O-])c1`: “inactive”. Next, `CCCCC(O)(Cn1cncn1)c1ccc(Cl)cc1Cl` (stereo not drawn): “inactive”; `COP(=O)(OC)O/C(C)=C/C(=O)N(C)C`: “inactive”; `CSC(=O)c1c(C(F)F)nc(C(F)(F)F)c(C(=O)SC)c1CC(C)C`: “inactive”.

For the compound `CC(C)C1(C)N=C(c2ncccc2C(=O)O)NC1=O` (stereo not drawn), the compound was called inactive. Next, `COCc1cnc(C2=NC(C)(C(C)C)C(=O)N2)c(C(=O)O)c1` (stereo not drawn): “inactive”; `CC(C)N1C(=O)c2ccccc2NS1(=O)=O`: “inactive”.

For `CCSC(=O)N1CCCCCC1`, the compound was called inactive. With `O=C(O)c1c(Cl)ccc2cc(Cl)cnc12`, the call was inactive. The value for `Nc1c(Cl)c(F)nc(OCC(=O)O)c1Cl` was “inactive”; that for `Cc1cnc(C2=NC(C)(C(C)C)C(=O)N2)c(C(=O)O)c1` (stereo not drawn) was “inactive”; that for `O=P(O)(O)CCCl` was “inactive”. Next, `CCCN(CC)CC1COC2(CCC(C(C)(C)C)CC2)O1` (stereo not drawn): “inactive”. `N#CN=C1SCCN1Cc1ccc(Cl)nc1`: the outcome was inactive. As for `CCOc1nc(C(Cl)(Cl)Cl)ns1`, the call was inactive. Next, `CC1(C)CON(Cc2ccccc2Cl)C1=O`: “inactive”; `COc1ccc(-c2ccccc2)cc1NNC(=O)OC(C)C`: “inactive”; `CO/N=C(/C1=NOCCO1)c1ccccc1Oc1ncnc(Oc2ccccc2Cl)c1F`: “inactive”. The value for `Cn1c(-c2ccccc2)cc(-c2ccccc2)[n+]1C` was “inactive”; that for `Clc1cccc(C(Cl)(Cl)Cl)n1` was “inactive”.
